Source: the supplement of paper PMC4022240
± gives the standard deviation.

What was measured:
Test in all cases: peptide microarray binding signal (635 nm), min-max normalized on array (fraction of array maximum); higher = stronger binding
[1] = target: T1, HaloTag-ATRX ADD domain (163-292)
T1 chain: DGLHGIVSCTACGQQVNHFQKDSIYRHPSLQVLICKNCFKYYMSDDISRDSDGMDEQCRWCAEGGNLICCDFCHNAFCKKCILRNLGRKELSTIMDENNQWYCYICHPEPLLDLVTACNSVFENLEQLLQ
How it was run: (§1)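 Histone 13-mer peptide–cellulose conjugates were printed in triplicate on nitrocellulose with a Cy3 tracer, then blocked overnight at 4°C. Arrays were probed for 1 h at 4°C with biotin-labelled HaloTag reader fusions (10 nM to 1 μM) plus streptavidin-Alexa Fluor 647, or with rabbit histone antibodies (1:10,000 to 1:2,000) plus anti-rabbit Alexa 647. An Axon GenePix 4000B scanned 635 nm for signal and 532 nm for misprints. Binding signal is the triplicate-spot mean intensity, min-max scaled per library.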

[2] = target: HaloTag-ING2 PHD (mouse Ing2 200-280)
How it was run: as §1

[3] = target: anti-H3K4me3 antibody ab8580
How it was run: as §1

[4] = target: anti-H3K9me3 antibody ab8898
How it was run: as §1

[5] = peptide region: H4 1-13, peptide modifications: H4K8ac H4K12ac, binder concentration: 1:2,000 dilution
[6] = peptide region: H4 1-13, peptide modifications: H4K8ac H4K12ac, binder concentration: 1:10,000 dilution
[7] = peptide region: H4 8-19, peptide modifications: H4K8ac H4K12ac, binder concentration: 1:2,000 dilution
[8] = peptide region: H4 8-19, peptide modifications: H4K8ac H4K12ac, binder concentration: 1:10,000 dilution
[9] = peptide region: H4 1-13, peptide modifications: H4K12ac, binder concentration: 1:2,000 dilution
[10] = peptide region: H4 1-13, peptide modifications: H4K12ac, binder concentration: 1:10,000 dilution
[11] = peptide region: H4 1-13, peptide modifications: H4R3me2a, binder concentration: 1:2,000 dilution
[12] = peptide region: H4 1-13, peptide modifications: H4R3me2a, binder concentration: 1:10,000 dilution
[13] = peptide region: H4 1-13, peptide modifications: H4S1ph H4R3me2a, binder concentration: 1:2,000 dilution
[14] = peptide region: H4 1-13, peptide modifications: H4S1ph H4R3me2a, binder concentration: 1:10,000 dilution
[15] = peptide region: H4 8-19, binder concentration: 1:2,000 dilution
[16] = peptide region: H4 8-19, binder concentration: 1:10,000 dilution
[17] = peptide region: H4 1-13, peptide modifications: H4K5ac, binder concentration: 1:2,000 dilution
[18] = peptide region: H4 1-13, peptide modifications: H4K5ac, binder concentration: 1:10,000 dilution
[19] = peptide region: H4 1-13, peptide modifications: H4S1ph H4K5ac, binder concentration: 1:2,000 dilution
[20] = peptide region: H4 1-13, peptide modifications: H4S1ph H4K5ac, binder concentration: 1:10,000 dilution
[21] = peptide region: H4 1-13, peptide modifications: H4S1ph H4R3me2s, binder concentration: 1:2,000 dilution
[22] = peptide region: H4 1-13, peptide modifications: H4S1ph H4R3me2s, binder concentration: 1:10,000 dilution
[23] = peptide region: H4 1-13, peptide modifications: H4S1ph H4R3cit, binder concentration: 1:2,000 dilution
[24] = peptide region: H4 1-13, peptide modifications: H4S1ph H4R3cit, binder concentration: 1:10,000 dilution

SGRGKGGKGLGKG [H4 1-13 S G R G K G G Kac G L G Kac G]
peptide microarray binding signal ([1]; peptide region: H4 1-13, peptide modifications: H4K8ac H4K12ac, binder concentration: 50 nM): 0.00188 ± 7.5e-05 | peptide microarray binding signal ([1]; peptide region: H4 1-13, peptide modifications: H4K8ac H4K12ac, binder concentration: 500 nM): 0.00533 ± 0.00034 | peptide microarray binding signal ([2]; peptide region: H4 1-13, peptide modifications: H4K8ac H4K12ac, binder concentration: 10 nM): 0.00179 ± 0.0001 | peptide microarray binding signal ([2]; peptide region: H4 1-13, peptide modifications: H4K8ac H4K12ac, binder concentration: 100 nM): 0.00255 ± 6.4e-05 | peptide microarray binding signal [3, 5]: 0.00017 ± 6.4e-06 | peptide microarray binding signal [3, 6]: 0.000799 ± 1.7e-05 | peptide microarray binding signal [4, 5]: 0.000438 ± 8.5e-06 | peptide microarray binding signal [4, 6]: 0.000577 ± 1.2e-05

KGLGKGGAKRHRK [H4 8-19 Kac G L G Kac G G A K R H R K]
peptide microarray binding signal ([1]; peptide region: H4 8-19, peptide modifications: H4K8ac H4K12ac, binder concentration: 50 nM): 0.000251 ± 1.2e-05 | peptide microarray binding signal ([1]; peptide region: H4 8-19, peptide modifications: H4K8ac H4K12ac, binder concentration: 500 nM): 0.000143 ± 2.7e-06 | peptide microarray binding signal ([2]; peptide region: H4 8-19, peptide modifications: H4K8ac H4K12ac, binder concentration: 10 nM): 0.00567 ± 0.0013 | peptide microarray binding signal ([2]; peptide region: H4 8-19, peptide modifications: H4K8ac H4K12ac, binder concentration: 100 nM): 0.000496 | peptide microarray binding signal [3, 7]: 0.000113 | peptide microarray binding signal [3, 8]: 0.00165 ± 0.00042 | peptide microarray binding signal [4, 7]: 6.04e-05 ± 6.8e-07 | peptide microarray binding signal [4, 8]: 5.77e-05 ± 6.6e-07

SGRGKGGKGLGKG [H4 1-13 S G R G K G G K G L G Kac G]
peptide microarray binding signal ([1]; peptide region: H4 1-13, peptide modifications: H4K12ac, binder concentration: 50 nM): 0.00238 ± 2.8e-05 | peptide microarray binding signal ([1]; peptide region: H4 1-13, peptide modifications: H4K12ac, binder concentration: 500 nM): 0.00652 ± 0.001 | peptide microarray binding signal ([2]; peptide region: H4 1-13, peptide modifications: H4K12ac, binder concentration: 10 nM): 0.00251 ± 0.00023 | peptide microarray binding signal ([2]; peptide region: H4 1-13, peptide modifications: H4K12ac, binder concentration: 100 nM): 0.0056 ± 0.00073 | peptide microarray binding signal [3, 9]: 0.000302 ± 1.7e-05 | peptide microarray binding signal [3, 10]: 0.000799 ± 3.3e-05 | peptide microarray binding signal [4, 9]: 0.000121 ± 8.7e-06 | peptide microarray binding signal [4, 10]: 0.000577 ± 6.2e-06

SGRGKGGKGLGKG [H4 1-13 S G Rme2a G K G G K G L G K G]
peptide microarray binding signal ([1]; peptide region: H4 1-13, peptide modifications: H4R3me2a, binder concentration: 50 nM): 0.0021 ± 9.6e-06 | peptide microarray binding signal ([1]; peptide region: H4 1-13, peptide modifications: H4R3me2a, binder concentration: 500 nM): 0.00305 ± 6.3e-05 | peptide microarray binding signal ([2]; peptide region: H4 1-13, peptide modifications: H4R3me2a, binder concentration: 10 nM): 0.00269 ± 4e-05 | peptide microarray binding signal ([2]; peptide region: H4 1-13, peptide modifications: H4R3me2a, binder concentration: 100 nM): 0.00404 ± 9.1e-05 | peptide microarray binding signal [3, 11]: 0.000227 ± 4.2e-06 | peptide microarray binding signal [3, 12]: 0.000856 ± 2.3e-05 | peptide microarray binding signal [4, 11]: 1.51e-05 ± 1.7e-07 | peptide microarray binding signal [4, 12]: 0.000577 ± 1.2e-05

SGRGKGGKGLGKG [H4 1-13 Sph G Rme2a G K G G K G L G K G]
peptide microarray binding signal ([1]; peptide region: H4 1-13, peptide modifications: H4S1ph H4R3me2a, binder concentration: 50 nM): 0.00605 ± 0.001 | peptide microarray binding signal ([1]; peptide region: H4 1-13, peptide modifications: H4S1ph H4R3me2a, binder concentration: 500 nM): 0.0165 ± 0.0018 | peptide microarray binding signal ([2]; peptide region: H4 1-13, peptide modifications: H4S1ph H4R3me2a, binder concentration: 10 nM): 0.00334 ± 4.8e-05 | peptide microarray binding signal ([2]; peptide region: H4 1-13, peptide modifications: H4S1ph H4R3me2a, binder concentration: 100 nM): 0.00794 ± 0.0014 | peptide microarray binding signal [3, 13]: 0.00225 ± 0.00023 | peptide microarray binding signal [3, 14]: 0.00194 ± 6.3e-05 | peptide microarray binding signal [4, 13]: 0.000982 ± 4.2e-05 | peptide microarray binding signal [4, 14]: 0.00104 ± 1.1e-05

KGLGKGGAKRHRK [H4 8-19 K G L G K G G A K R H R K]
peptide microarray binding signal ([1]; peptide region: H4 8-19, binder concentration: 50 nM): 0.00495 ± 5.5e-05 | peptide microarray binding signal ([1]; peptide region: H4 8-19, binder concentration: 500 nM): 0.0131 ± 0.0015 | peptide microarray binding signal ([2]; peptide region: H4 8-19, binder concentration: 10 nM): 0.00466 ± 0.00021 | peptide microarray binding signal ([2]; peptide region: H4 8-19, binder concentration: 100 nM): 0.0136 ± 0.0014 | peptide microarray binding signal [3, 15]: 0.000793 ± 4.3e-05 | peptide microarray binding signal [3, 16]: 0.00154 ± 3e-05 | peptide microarray binding signal [4, 15]: 0.000529 ± 1.3e-05 | peptide microarray binding signal [4, 16]: 0.0011 ± 1.1e-05

SGRGKGGKGLGKG [H4 1-13 S G R G Kac G G K G L G K G]
peptide microarray binding signal ([1]; peptide region: H4 1-13, peptide modifications: H4K5ac, binder concentration: 50 nM): 0.00201 ± 2.4e-05 | peptide microarray binding signal ([1]; peptide region: H4 1-13, peptide modifications: H4K5ac, binder concentration: 500 nM): 0.00524 ± 0.00032 | peptide microarray binding signal ([2]; peptide region: H4 1-13, peptide modifications: H4K5ac, binder concentration: 10 nM): 0.00197 ± 5.8e-05 | peptide microarray binding signal ([2]; peptide region: H4 1-13, peptide modifications: H4K5ac, binder concentration: 100 nM): 0.00659 ± 0.00054 | peptide microarray binding signal [3, 17]: 0.000585 ± 1.1e-05 | peptide microarray binding signal [3, 18]: 0.000571 ± 1.1e-05 | peptide microarray binding signal [4, 17]: 0.000302 ± 1.2e-05 | peptide microarray binding signal [4, 18]: 0.000404 ± 4.4e-06

SGRGKGGKGLGKG [H4 1-13 Sph G R G Kac G G K G L G K G]
peptide microarray binding signal ([1]; peptide region: H4 1-13, peptide modifications: H4S1ph H4K5ac, binder concentration: 50 nM): 0.00348 ± 3.8e-05 | peptide microarray binding signal ([1]; peptide region: H4 1-13, peptide modifications: H4S1ph H4K5ac, binder concentration: 500 nM): 0.0117 ± 0.00091 | peptide microarray binding signal ([2]; peptide region: H4 1-13, peptide modifications: H4S1ph H4K5ac, binder concentration: 10 nM): 0.001373 ± 8.3e-06 | peptide microarray binding signal ([2]; peptide region: H4 1-13, peptide modifications: H4S1ph H4K5ac, binder concentration: 100 nM): 0.00269 ± 6.7e-05 | peptide microarray binding signal [3, 19]: 0.000208 ± 2.2e-06 | peptide microarray binding signal [3, 20]: 0.000856 ± 8.9e-06 | peptide microarray binding signal [4, 19]: 0.000362 ± 6.3e-06 | peptide microarray binding signal [4, 20]: 0.000692 ± 7.3e-06

SGRGKGGKGLGKG [H4 1-13 Sph G Rme2s G K G G K G L G K G]
peptide microarray binding signal ([1]; peptide region: H4 1-13, peptide modifications: H4S1ph H4R3me2s, binder concentration: 50 nM): 0.0052 ± 0.0008 | peptide microarray binding signal ([1]; peptide region: H4 1-13, peptide modifications: H4S1ph H4R3me2s, binder concentration: 500 nM): 0.00852 ± 0.00024 | peptide microarray binding signal ([2]; peptide region: H4 1-13, peptide modifications: H4S1ph H4R3me2s, binder concentration: 10 nM): 0.00346 ± 0.00014 | peptide microarray binding signal ([2]; peptide region: H4 1-13, peptide modifications: H4S1ph H4R3me2s, binder concentration: 100 nM): 0.00865 ± 0.00015 | peptide microarray binding signal [3, 21]: 0.00119 ± 0.0001 | peptide microarray binding signal [3, 22]: 0.0012 ± 1.2e-05 | peptide microarray binding signal [4, 21]: 0.000408 ± 1.8e-05 | peptide microarray binding signal [4, 22]: 0.000923 ± 9.6e-06

SGRGKGGKGLGKG [H4 1-13 Sph G Rcit G K G G K G L G K G]
peptide microarray binding signal ([1]; peptide region: H4 1-13, peptide modifications: H4S1ph H4R3cit, binder concentration: 50 nM): 0.00335 ± 0.00024 | peptide microarray binding signal ([1]; peptide region: H4 1-13, peptide modifications: H4S1ph H4R3cit, binder concentration: 500 nM): 0.00524 ± 0.00019 | peptide microarray binding signal ([2]; peptide region: H4 1-13, peptide modifications: H4S1ph H4R3cit, binder concentration: 10 nM): 0.00281 ± 4.1e-05 | peptide microarray binding signal ([2]; peptide region: H4 1-13, peptide modifications: H4S1ph H4R3cit, binder concentration: 100 nM): 0.00418 ± 0.0002 | peptide microarray binding signal [3, 23]: 0.000378 ± 3.9e-06 | peptide microarray binding signal [3, 24]: 0.000685 ± 7.2e-06 | peptide microarray binding signal [4, 23]: 0.000136 | peptide microarray binding signal [4, 24]: 0.00121 ± 0.00012
